From PubChem BioAssay (NCI)
Compounds without any hit were thinned out: in the full panel of roughly 83,000, 20% have a hit.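 Percent growth is the endpoint: 0 to 100 indicates growth inhibition (40 means 60% inhibition), 0 means no net growth, and negative values indicate cell death.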 Values without a mark were called inactive. The source made the active and inactive calls. How the source made its calls: active means growth percent below 10; inactive means the rest.

Columns and labels:
Test in all cases: NCI-60 one-dose screen, 48 h (100 = growth as untreated, 0 = no growth, -100 = all killed)
Settings in all cases: 10 µM unless noted
NCI-H23 lung = tested on: NCI-H23 lung
NCI-H226 lung = tested on: NCI-H226 lung
NCI-H322M lung = tested on: NCI-H322M lung
HOP-62 NSCLC = tested on: HOP-62 NSCLC
NCI-H522 lung = tested on: NCI-H522 lung
A549/ATCC NSCLC = tested on: A549/ATCC NSCLC
786-0 renal = tested on: 786-0 renal
COLO 205 colon = tested on: COLO 205 colon
DU-145 prostate = tested on: DU-145 prostate
K-562 leukemia = tested on: K-562 leukemia
MALME-3M melanoma = tested on: MALME-3M melanoma
MDA-MB-231 breast = tested on: MDA-MB-231 breast
RXF 393 renal = tested on: RXF 393 renal
SF-295 CNS = tested on: SF-295 CNS
SF-539 CNS = tested on: SF-539 CNS
UACC-257 melanoma = tested on: UACC-257 melanoma
M14 melanoma = tested on: M14 melanoma
HCT-15 colon = tested on: HCT-15 colon
SF-268 CNS = tested on: SF-268 CNS
NCI-H460 lung = tested on: NCI-H460 lung

| Compound | growth (NCI-H23 lung) | growth (NCI-H226 lung) [%] | growth (NCI-H322M lung) [%] | growth (HOP-62 NSCLC) [%] | growth (NCI-H522 lung) | growth (A549/ATCC NSCLC) [%] | growth (786-0 renal) [%] | growth (COLO 205 colon) | growth (DU-145 prostate) | growth (K-562 leukemia) [%] | growth (MALME-3M melanoma) | growth (MDA-MB-231 breast) [%] | growth (RXF 393 renal) | growth (SF-295 CNS) | growth (SF-539 CNS) | growth (UACC-257 melanoma) [%] | growth (M14 melanoma) | growth (HCT-15 colon) [%] | growth (SF-268 CNS) [%] | growth (NCI-H460 lung) [%] |
| --- | --- | --- | --- | --- | --- | --- | --- | --- | --- | --- | --- | --- | --- | --- | --- | --- | --- | --- | --- | --- |
| COc1ccc2c(c1)/C(=C\c1c[nH]c3ccc(F)cc13)C(=O)N2 | 81.4% | 92.6 | 75.9 | 88.8 | 80% | 70 | 96.5 | 103% | 84% | 62.5 | 120% | 106 | 95.4% | 100% | 91.8% | 108 | 105% | 66 | – | – |
| CN(CC(=O)Nc1nc2ccccc2[nH]1)S(=O)(=O)c1ccc(Cl)cc1 | 126% | 81.7 | 98.3 | 69.4 | 80.6% | 111 | 91.9 | 95.6% | 89.9% | 95.7 | 100% | 99.6 | 122% | 38.4% | 88.5% | – | 95.7% | 90.8 | 67 | – |
| O=C(NCCCO)c1cc(Cl)ccc1O | 8.32% (active) | 24.3 | 83.6 | 36.3 | -1.53% (active) | 38.5 | 49.5 | 25% | 36.1% | 11.1 | 0.89% (active) | 28.2 | 40.7% | – | 45% | 16.4 | 30.3% | 77.5 | 28.4 | – |
| O=C(Nc1ccccc1Cl)c1cnc2ccc(C3CCNCC3)cn12 | 95% | 65 | 23.1 | 58.3 | 2.54% (active) | 66.7 | 52.8 | – | 56.7% | – | 96.2% | 61.3 | 36.5% | 70.7% | 47% | 82.5 | – | 46.6 | 60.7 | – |
| COc1ccc(/C=N/NC(=O)c2ccc(S(C)(=O)=O)cc2)cc1OC | 102% | 93.5 | 92.1 | 97.2 | 84.4% | – | 99.5 | 107% | 99.8% | 80.9 | 107% | 106 | 104% | 100% | 105% | – | 99.4% | 102 | 102 | – |
| Cc1nn(-c2ccccc2)c2nc(Cl)c(/C=C/C(=O)c3ccccc3)c(-c3ccccc3)c12 | 102% | 89.7 | 105 | 114 | 89.9% | 110 | 106 | 121% | 115% | – | 101% | 111 | 103% | 105% | – | 114 | 90.1% | 101 | 106 | – |
| COc1ccc(C2CC(c3cccc(Nc4ccnc5cc(Cl)ccc45)c3)=NN2C=O)cc1 (configuration not stated) | 10.7% | 46.3 | 62.5 | 27 | -35.5% (active) | 25.5 | 34.7 | -44.3% (active) | 2.95% (active) | 14.4 | 55.8% | 24.3 | -5.62% (active) | 2.43% (active) | -1.14% (active) | 63.3 | 25.2% | 27.8 | 44.5 | – |
| COc1cc(OC)c2sc(-c3ccc(-n4cncc4-c4ccc(N)cc4)cc3)nc2c1 | 101% | 98.7 | 84.7 | 110 | 84.8% | 60 | 71.8 | – | 80.3% | 59.9 | 84.4% | 87.3 | 81.5% | 48.1% | 84.6% | 69.8 | 76.4% | 69.7 | 74.5 | – |
| C[C@]12C[C@H](O)[C@H]3[C@@H](CCC4=CC(=O)CC[C@@]43C)[C@@H]1CC[C@@H]2C(=O)CO | 11% | 79.5 | 105 | 102 | 16% | – | 101 | 96% | 108% | 66.7 | 95.3% | 80.5 | – | 126% | 89.3% | – | – | 92 | 98.8 | – |
| Cn1cnc([N+](=O)[O-])c1S(=O)(=O)Oc1ccc(Cl)cc1 | 96% | 97.8 | 104 | 92.3 | – | 96 | 94.4 | -90% (active) | 81.5% | 16.1 | -70.4% (active) | 65.4 | 81.8% | 94.5% | 81.4% | 57 | – | 59 | 93 | 103 |
| NC(=O)NN=C(C1CC1)C1CC1 | 93.8% | 109 | 110 | 104 | – | 103 | 107 | 105% | 116% | 94.8 | 143% | 118 | 138% | 106% | 90.2% | 101 | 106% | 98 | 102 | 106 |
| COc1ccc(C2=NN(C(=O)c3cc(OC)c(OC)c(OC)c3)C(c3ccc(C#N)cc3)C2)cc1OC (configuration not stated) | 43.2% | 52.4 | 36.9 | 36.1 | -16% (active) | 22 | 25.1 | -9.28% (active) | 5.75% (active) | 20.6 | 39.5% | 18.2 | -17.2% (active) | -3.96% (active) | -13.3% (active) | 69.2 | -6.86% (active) | 26.7 | 49.3 | – |
| COc1ccc2nc(-c3ccc(-n4cncc4-c4ccc(OC)c(N)c4)cc3)sc2c1 | 108% | 108 | 95.3 | 116 | 82% | 93.5 | 111 | 105% | 119% | 90.6 | 131% | 104 | 113% | 99.8% | 105% | 109 | 110% | 97.4 | 109 | – |
| CCCCCCCCCCCCNc1ncnc2[nH]ncc12 | 51.1% | 72.9 | 99.3 | 93.4 | 76.1% | 71.1 | – | 95.4% | 85.9% | 48.7 | 84.7% | 68.6 | 96.4% | 54.8% | 77% | 50.2 | 74.2% | 84.9 | 84 | – |
| COc1ccc(-c2cc(C(=O)Nc3nc4cc(C)c(C)cc4s3)nc3cc(-c4ccccc4)nn23)cc1OC | 96% | 113 | 119 | 100 | 89% | 94.5 | 112 | – | 121% | 110 | 101% | 107 | 112% | 112% | 98.7% | 93 | 103% | 111 | – | – |
| Cc1ccc([N+](=O)[O-])cc1NC(=O)Nc1cccc(F)c1 | 42.2% | 69.6 | 98.3 | 99.4 | 31.4% | 57.9 | 71.6 | 138% | 84.6% | 31.4 | 99.6% | 93.4 | 126% | 50.3% | 85.1% | 82 | 67.7% | 68.4 | 100 | – |
| CC(=O)c1ccc2c3c(n(C)c2c1)CCCC3 | 104% | 33 | 117 | 101 | 95.2% | 106 | 92.7 | – | 98.3% | – | 118% | 101 | 112% | 97.7% | 98% | 116 | 108% | 105 | 101 | – |
